Data: PubChem BioAssay (NCI)
“And” between values parts separate entries of the source, which are not always exact repeats. Identical values can stand only once. This is part of a sample that, as a whole, favours compounds with a hit. Of some 83,000 tested, about 20% had one in any assay.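 Assay: single dose, 48 h. Readout: percent growth (0 = no net growth; negative = cell death). Active: <10.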 The source made the active and inactive calls.

These molecules were tested on MCF7 breast (assay: NCI-60 one-dose screen, 48 h (100 = growth as untreated, 0 = no growth, -100 = all killed)). Settings: 10 µM unless noted.

Compound	growth
CCC/C(Cl)=N\OC(=O)Nc1ccc(F)cc1	-78.4% [100 µM] (active) and -69.5% [100 µM] (active)
CCCn1c2c(c3ccccc3c1=O)C(=O)c1ccccc1-2	51.4% [100 µM] (inactive) and 17.4% [100 µM] (inactive)
C#CCn1c2c(c3ccccc3c1=O)C(=O)c1ccccc1-2	11.6% [100 µM] (inactive) and 10.4% [100 µM] (inactive)
C=C1C(=O)OC2/C=C(/C)C3(O)OC(C)(CC(OC(=O)C(C)C)C12)CC3OC(C)=O (stereo not drawn)	-83.4% [100 µM] (active)
COc1cc(Nc2ccc3c(c2)CCC3)nc(OC)n1	22.3% [100 µM] (inactive) and -82.6% [100 µM] (active)
N#CC1C(=O)N(c2ccccc2)NC12OC(=O)c1ccncc12 (stereo not drawn)	85.8% [20 µM] (inactive) and 87.1% [20 µM] (inactive)
CCCCCCCCCCCCCC1=C(O)C(=O)C(CC2=C(O)C(=O)C(CCCCCCCCCCCCC)=C(O)C2=O)=C(O)C1=O	2.9% [100 µM] (active) and -79.8% [100 µM] (active)
CCOc1cc2c(cc1O)/C(=N\N)C[C@@H]1[C@@H]2CC[C@]2(C)[C@@H](O)CC[C@@H]12	20.2% [100 µM] (inactive) and -66.9% [100 µM] (active)
CC(O)c1cc2c(s1)C(=O)c1ccsc1C2=O (stereo not drawn)	-56.8% [100 µM] (active) and -91.5% [100 µM] (active)
Cc1ccc(/C=N/Nc2ccc3ccccc3n2)s1	-79.9% [100 µM] (active) and -100% [100 µM] (active)
CC12CCC3c4cc(Br)c(O)c(Br)c4CCC3C1CCC2O (stereo not drawn)	5.35% [100 µM] (active) and -48.4% [100 µM] (active)
CCOC(=O)CCCOc1cc(-c2ccccc2F)nc2cc3c(cc12)OCO3	14.3% [100 µM] (inactive) and -100% [100 µM] (active)
Cc1ccc(NC(=S)C#N)c(C)c1	48.6% [100 µM] (inactive) and -77.7% [100 µM] (active)
Cc1cc(-c2nc3ccccc3s2)ccc1N	27.4% [100 µM] (inactive) and 5.42% [100 µM] (active)
CC(=O)OC(=C(C#N)C#N)c1nccnc1C(C)=O	106% [20 µM] (inactive) and 75.4% [20 µM] (inactive)
COc1c2c(c(OC)c3c1c(=O)c1ccccc1n3C)OCO2	9.09% [100 µM] (active)
O=C(CCc1ccccc1)On1c(-c2ccccc2)nc2ccccc2c1=S	-34.4% [100 µM] (active) and -60.1% [100 µM] (active)
COc1cc([N+](=O)[O-])c(OC)c2c(Nc3ccc(S(=O)(=O)O)c4cc(S(=O)(=O)O)cc(S(=O)(=O)O)c34)cc(C)nc12	-88.5% [100 µM] (active) and -100% [100 µM] (active)
CCOC(=O)CCC(NC(=O)c1ccc(OCc2nc3cc(C(F)(F)F)ccc3nc2-c2ccccc2)cc1)C(=O)OCC (stereo not drawn)	32% [100 µM] (inactive) and -53% [100 µM] (active)

Compound	growth
CC(C)(C)c1cc(C2COC(=O)COCC(=O)OCCOCCOCCO2)cc(C(C)(C)C)c1O (stereo not drawn)	64.9% [100 µM] (inactive) and 75.7% [100 µM] (inactive)
CC(C)C1OC23CCCCC2C(C#N)(C#N)C1(C#N)C(=N)O3 (stereo not drawn)	-20.4% [100 µM] (active)
COc1cc2c(cc1-c1coc3cc(OCC=C(C)C)ccc3c1=O)OCO2	-12% [100 µM] (active) and -54.2% [100 µM] (active)
COc1ccc(C2=C(N)c3ccccc3C2=O)cc1	79.1% [100 µM] (inactive) and 72.9% [100 µM] (inactive)
CCCC(=O)Oc1c2ccsc2c(OC(=O)CCC)c2ccsc12	-72.6% [100 µM] (active) and -100% [100 µM] (active)
Cc1c2c(c(O)c3c(O)cccc13)C(=O)C1(O)C(O)=C(C(=O)NCNc3ccc(C(N)=O)cn3)C(=O)C(N(C)C)C1C2 (stereo not drawn)	-81.9% [100 µM] (active) and -89.4% [100 µM] (active)
CCCCOC(=O)C1CN2C(=NC1(C(F)(F)F)C(F)(F)F)Sc1ccccc12 (stereo not drawn)	6.83% [100 µM] (active) and 25.5% [100 µM] (inactive)
C=C1C(=O)OC2C1CC(O)/C(C)=C\CCC1(C)OC21 (stereo not drawn)	21.9% [100 µM] (inactive) and -83.3% [100 µM] (active)
CC1OC(OC2C(O[C@H]3CC[C@@]4(C)C(=CC[C@H]5[C@@H]6C[C@@H]7O[C@]8(CC[C@H](C)CN8)[C@@H](C)[C@@H]7[C@@]6(C)CC[C@@H]54)C3)OC(CO)C(O)C2OC2OC(CO)C(O)C(O)C2O)C(O)C(O)C1O (stereo partly drawn)	91.3% [100 µM] (inactive) and -95.2% [100 µM] (active)
CC(C)=CCC/C(C)=C/CC/C(C)=C/CC/C(C)=C/C=C/C=C(\C)CC/C=C(\C)CC/C=C(\C)CCC=C(C)C	74.5% [100 µM] (inactive) and 28.2% [100 µM] (inactive)
Cc1ccc(/C=N/Nc2cc(C)c3ccccc3n2)s1	-80.7% [100 µM] (active) and -40.2% [100 µM] (active)
CCOC(=O)c1nc2cc(C(F)(F)F)ccc2nc1Nc1ccc(F)cc1	34% [100 µM] (inactive) and 3.76% [100 µM] (active)
N#Cc1sc2nc(/C=C3/C=CC=CC3=O)c(O)n2c1N	30.3% [100 µM] (inactive) and 3.44% [100 µM] (active)
N#CC1=C(N)OC(c2cccc([N+](=O)[O-])c2)C1(C#N)C#N (stereo not drawn)	-9.78% [100 µM] (active) and -88.5% [100 µM] (active)
CC(=O)Nc1c(C)cc2c(nc3n2CCC3OC(C)=O)c1[N+](=O)[O-] (stereo not drawn)	105% [100 µM] (inactive) and 101% [100 µM] (inactive)
ClC(Cl)(Cl)C1CCOC1n1nnc2ccccc21 (stereo not drawn)	68.3% [100 µM] (inactive) and 0.0175% [100 µM] (active)
CC(C)=CCC/C(C)=C/CC/C(C)=C/CSc1ccc(Cl)cc1C(=O)O	-52.6% [100 µM] (active) and 17.2% [100 µM] (inactive)
COC(=O)c1ccc(CCc2cc(O)c(Br)cc2O)cc1	-61.7% [100 µM] (active) and -71.7% [100 µM] (active)
CC1=CCC2C3(C)CCC2(C(C)C)C1C3 (stereo not drawn) (tested in a mixture with another compound)	-76.9% [100 µM] (active) and -91.7% [100 µM] (active)
